# Measurements: publication PMC12864922, “TDP-43 directly inhibits mRNA accumulation in neurites through modulation of mRNA stability”
# Whole data set: some 9,900 sequences, median “r (bound/input frequency ratio)” near 0.7, cut for the highest 2% near 6.5. Many of the other results were omitted from the sample, so the highest values are more common in it than they were.
# B1: ENSMUSG00000043670.167|Diras1 (ssRNA)
# RNA: GGGAGUUCUACAGUCCGACGAUCGCUUCGAUAUCCGCAUGCUAGGUUUGGGGUGCUGAGGGUGGGGUGCCCAGCUGAGAGUCUAUCAGCAAAGUCCCUGUGUGCGGUGAUAGGACUAGUGGCUGCUGCCCUAGGGCUCUGACAGAAUCUGAGCCUCUUUGCUGGUCAUGUGUACUCUGGAGACUGUCCCCCAUGUCUGCCCUGAGUUACGGAGCCCCUGUGGUAUCUGCGAGACUGUCCAGGAGACUUGAGUGGCUCCUGGGCCUGUGUCCCACCCAGAUGAGGGUGACUUAGAAUUCUGUGUCUCUUGCGGUCGCACUAGUGUGGAAUUCUCGGGUGUCAAGG
# B2: ENSMUSG00000042529.74|Kcnj12 (ssRNA)
# RNA: GGGAGUUCUACAGUCCGACGAUCGCUUCGAUAUCCGCAUGCUAACUUGGGCAAGACUGUUUACAAACAAAAACAAACAAACAAACAAUCAAAAAAAAAACCCACCCCACAAAACACAAGAAAACAUUAACAGGUGGUUCAAUUUUUAAAAUUCCUGGUGUGGGGACAGUUGGAAUUCUACUCAGCGCUGCCAGGCAAGCAGCUGGACGGAGAACCCUGAGGGUUCUCAGAGGUCUGUUUUCUCCCUCACGUGGGCCAGGGCCUUAAGCGAGUUGUCAUGCUUAAGGAUGAAUCAGGCUGCUUGCUCUUGCGGUCGCACUAGUGUGGAAUUCUCGGGUGUCAAGG
# B3: ENSMUSG00000032194.238|Kank2 (ssRNA)
# RNA: GGGAGUUCUACAGUCCGACGAUCGCUUCGAUAUCCGCAUGCUAAAACCUCAGCAGGGCAGCAUUGAGACUCAUGGACUAAAGGAAAGUGUUCACUCUUCUAGACAAGUGGGUCUCUUGGUUUGAUGGAGUCUUACUCCGCUUGAGUUUUGUAGAAGGGGUUUGUCUAAGGCAUAGAGGCUUGGUUGGCAUAAGAAAAUAAGAUGGACAGAUGGAUGGGUGGAUGGAUGGAUGGCUGAUUGAGUGGGUGGGUGGGUGGAUGGAUGCAUAAAUGAAUAGAUGGAUGGAUGAAUGAACAGAUAGAUCUCUUGCGGUCGCACUAGUGUGGAAUUCUCGGGUGUCAAGG
# B4: ENSMUSG00000028439.2|Fam219a|50:54;256:260 (ssRNA)
# RNA: GGGAGUUCUACAGUCCGACGAUCGCUUCGAUAUCCGCAUGCUAGACGAGGACCUAGAUCUCAUCCCCCCCAAGUCUGUGAACCCCACCUGCAACACAUGUCAGGCCACUUCCUCCACCGCCUGCCACAUUCAGUAGUGGGCGGGGUCGCCGCGGUGCACGGGGCGCUGACCUGGGCCCGGUGGGAUGCAGCAGGAGAGACCCCUACCCUGCUGGUCCACUGGUCCCCAGCCCCGCGCCUCUUAGAGCCGCCAACCUCGUAACAGUCAUUGCUUCCUCCUAUGGUAGGACGUGUACCUCACACACUCUUGCGGUCGCACUAGUGUGGAAUUCUCGGGUGUCAAGG
# B5: ENSMUSG00000058297.541|Spock2|207:211 (ssRNA)
# RNA: GGGAGUUCUACAGUCCGACGAUCGCUUCGAUAUCCGCAUGCUAUUUUGAUAUCGGCUCCCCAAAGCCCAAGCCCACAGCCCUAGGAGAGAACCAGGGGCCCAUCUUUGACACCUGGGCCAUCACGAGCCCUCCCGCCUGCAGUUGUCCUAGGGAAAGACCUGGGGGUGCAAAAGGAGAUUCAAGACAUCCGUACCAAGUCAGGCAGAGCUACCCGCUUCUCAGCCCGUGUCCCACUUAAAACCGUCCGAACACAAAUCACUGAGCUUAGAGUUAAACAUUGUGGUCAAGUGCUUGGGUUCCGUCUCUUGCGGUCGCACUAGUGUGGAAUUCUCGGGUGUCAAGG
# B6: ENSMUSG00000058297.519|Spock2 (ssRNA)
# RNA: GGGAGUUCUACAGUCCGACGAUCGCUUCGAUAUCCGCAUGCUACACAGGAGUCGUGACCACGUGUGAUGGGUGGGCACAGGUCUGCCUUGCUCCAGCCCCCUCCCUUGGUUUCUGUUGGUACCCAUUUGGCUUUUAUCUGCUUUCUGCUUCACCACUAAGUGCGUAGGUGGGGUCUUUUGAUAUCGGCUCCCCAAAGCCCAAGCCCACAGCCCUAGGAGAGAACCAGGGGCCCAUCUUUGACACCUGGGCCAUCACGAGCCCUCCCGCCUGCAGUUGUCCUAGGGAAAGACCUGGGGGUGCAACUCUUGCGGUCGCACUAGUGUGGAAUUCUCGGGUGUCAAGG
# B7: ENSMUSG00000061578.447|Ksr2 (ssRNA)
# RNA: GGGAGUUCUACAGUCCGACGAUCGCUUCGAUAUCCGCAUGCUAUUUCAGAGGGGAUAGUUCCUUCUAACCUUGUACUGGGACAUCAUCUAUGUCCCCAUCCCCAGAGCUGAAUUAGAGACACCAAGUAGCCUCUUGGGUUGUUUUGUGGGGUGUUCCCCUUGCUGGUCAAAGGAGUGGAAAGCCACCUUGCUGUAAAUGCUCUUGUUUUCUGUAGCAAUCUUGAACUCUUUUUUUUUUUUGUUCGUUUGUUUGUUUGUUUGUUUGUUUGUUUUUUCAAGACAGGGUUUUUCUGUAUAGCCCUGCUCUUGCGGUCGCACUAGUGUGGAAUUCUCGGGUGUCAAGG
# B8: ENSMUSG00000031028.308|Tub (ssRNA)
# RNA: GGGAGUUCUACAGUCCGACGAUCGCUUCGAUAUCCGCAUGCUAGAACCCUCAGCGAGGUAGCCUUUGUUUACAGUCUAGUUUCUAGAGGGCAGUAGGACUUCCAUGCUGGGGCUGGCCUAUCUCCUGAUGAAAGAUUACAGUGCCAUCUCCUUCCCAUAGUUCUGUGUCUGCCCUCCCUCCCUGACUUUAUAGGGAGAAAUCUCCUGACAUUAGAGGUGAUAGAAACCAGAGCUUUAGUCUAGUCAGGCUGUUUCUCUGGGUUGACAAGUUUAAGGUUGAACAGGCUGAUUUCUGGAAUCUCACUCUUGCGGUCGCACUAGUGUGGAAUUCUCGGGUGUCAAGG
# Molecular target: TDP-43 (Homo sapiens, UniProt Q13148 1-414)
# Assay: RNA Bind-n-Seq with designed 260-mer pool; 25 mM Tris-HCl, 150 mM KCl, 3 mM MgCl2, BSA (printed 500 mg/mL), 20 units/mL SUPERase IN; pH not stated; 500 nM RNA pool, 1 h, 4 C; TDP-43 5, 50, 500 nM; high values mean tight binding
# Conditions: protein: recombinant; tags: SBP (GST cleaved off with PreScission; pGEX-GST-SBP)
# Outline: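 Duplicate measurements used two independent batches of recombinant SBP-tagged TDP-43, which was captured on streptavidin beads at 5, 50 or 500 nM. The beads were incubated with 500 nM of an in vitro-transcribed 260-nt 3′ UTR oligo pool for 1 h at 4 °C in 25 mM Tris-HCl, 150 mM KCl, 3 mM MgCl2, BSA and SUPERase IN. After washing, biotin elution, reverse transcription, PCR amplification and sequencing, binding was expressed as R: each oligo's normalized read abundance in the bound sample over its abundance in input.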
# Sequence of TDP-43 (Q13148 whole entry): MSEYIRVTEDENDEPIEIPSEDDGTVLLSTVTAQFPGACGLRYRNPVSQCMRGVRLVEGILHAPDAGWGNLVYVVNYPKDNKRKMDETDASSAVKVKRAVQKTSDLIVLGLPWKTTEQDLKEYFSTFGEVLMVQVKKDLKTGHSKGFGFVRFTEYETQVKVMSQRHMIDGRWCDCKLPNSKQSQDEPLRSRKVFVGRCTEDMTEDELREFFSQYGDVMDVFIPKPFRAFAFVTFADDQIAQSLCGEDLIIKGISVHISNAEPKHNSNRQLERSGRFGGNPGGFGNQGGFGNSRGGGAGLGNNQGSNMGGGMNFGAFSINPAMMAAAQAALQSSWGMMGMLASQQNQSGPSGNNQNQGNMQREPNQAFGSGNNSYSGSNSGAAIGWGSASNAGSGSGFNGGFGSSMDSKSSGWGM
row,Binder,binding signal
1,B1,1.03 R (bound/input frequency ratio)
2,B2,1.56 R (bound/input frequency ratio)
3,B3,0.95 R (bound/input frequency ratio)
4,B4,0.757 R (bound/input frequency ratio)
5,B5,0.821 R (bound/input frequency ratio)
6,B6,0.833 R (bound/input frequency ratio)
7,B7,2.55 R (bound/input frequency ratio)
8,B8,0.194 R (bound/input frequency ratio)
